Reference: PMC4336329 (PLoS ONE, 2015)
In all, about 310,000 compounds went through this assay and about 14,000 (4.5%) showed an effect of 50% or more. The effect is printed as a negative number. The list comes from a sample in which strong results are over-represented; it also holds similar structures and randomly drawn compounds.

Biological target: human ether-à-go-go-related gene (hERG) potassium channel (human, UniProt Q12809)
Experiment: primary screen, population patch clamp on CHO cells stably expressing hERG; higher = less effect of the substance
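Also: peak tail current of the secondary pulse compared with the same well before compound.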

Chain of human ether-à-go-go-related gene (hERG) potassium channel (Q12809 whole entry, looked up): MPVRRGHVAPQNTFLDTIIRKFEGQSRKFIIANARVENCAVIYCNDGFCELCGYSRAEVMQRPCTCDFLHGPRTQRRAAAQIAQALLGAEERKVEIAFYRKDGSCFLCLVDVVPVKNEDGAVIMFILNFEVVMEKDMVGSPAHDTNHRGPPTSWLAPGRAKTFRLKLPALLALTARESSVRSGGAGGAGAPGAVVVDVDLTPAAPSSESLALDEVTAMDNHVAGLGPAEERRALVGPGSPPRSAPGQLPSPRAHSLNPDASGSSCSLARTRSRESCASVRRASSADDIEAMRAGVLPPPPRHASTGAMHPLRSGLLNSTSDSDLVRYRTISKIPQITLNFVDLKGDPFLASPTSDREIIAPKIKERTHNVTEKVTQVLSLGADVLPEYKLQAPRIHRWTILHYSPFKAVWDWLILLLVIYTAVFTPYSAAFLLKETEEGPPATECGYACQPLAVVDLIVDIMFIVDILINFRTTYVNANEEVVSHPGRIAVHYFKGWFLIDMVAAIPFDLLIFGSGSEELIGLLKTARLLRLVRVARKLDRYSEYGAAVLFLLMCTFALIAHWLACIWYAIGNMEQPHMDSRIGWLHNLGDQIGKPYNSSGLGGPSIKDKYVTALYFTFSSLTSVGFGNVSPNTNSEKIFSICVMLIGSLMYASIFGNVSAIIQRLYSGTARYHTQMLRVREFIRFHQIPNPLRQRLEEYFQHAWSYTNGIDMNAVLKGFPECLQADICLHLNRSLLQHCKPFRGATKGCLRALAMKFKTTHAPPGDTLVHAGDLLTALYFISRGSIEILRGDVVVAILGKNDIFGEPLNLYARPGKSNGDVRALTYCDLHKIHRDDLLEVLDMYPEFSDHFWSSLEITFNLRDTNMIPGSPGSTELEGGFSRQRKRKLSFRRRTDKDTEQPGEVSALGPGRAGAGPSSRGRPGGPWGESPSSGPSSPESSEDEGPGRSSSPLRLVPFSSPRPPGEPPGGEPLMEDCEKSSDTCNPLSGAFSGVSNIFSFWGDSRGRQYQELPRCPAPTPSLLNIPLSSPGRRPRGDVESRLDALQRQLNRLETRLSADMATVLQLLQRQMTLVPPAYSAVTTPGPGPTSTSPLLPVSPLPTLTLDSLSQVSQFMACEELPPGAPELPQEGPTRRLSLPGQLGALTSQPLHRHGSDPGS

| Structure (SMILES) | hERG current change (%, negative = inhibition) at 10uM |
| --- | --- |
| CCOc1ccc(CN2CCCC(C(=O)c3ccccc3OC)C2)cc1 (stereo not drawn) | -82% |
| Cc1cccc(NC(=S)N(CCCN2CCOCC2)Cc2ccco2)c1 | -29.9% |
| CN(c1ccccc1)S(=O)(=O)c1cccc(NC(=O)Cn2cnc3c2c(=O)n(C)c(=O)n3C)c1 | -52.6% |
| CC(Oc1ccc(Br)cc1)C(=O)NC1CCN(Cc2ccccc2)CC1 (stereo not drawn) | -80.4% |
| CN1CCN(c2oc(Cc3cccc4ccccc34)nc2C#N)CC1 | -9.75% |
| CCOc1ccc(CNC(=O)CCC(=O)N2Cc3cccc(OC)c3Oc3ncccc32)cc1 | -44.3% |
| COc1ccc(CNC(=S)Nc2ccc(OC)cc2)cc1 | 3.09% |
| CCCCN(C)CCCNC(=O)c1cc(-c2cccnc2)nc2ccccc12 | -60.1% |
| CC(C)(O)C#Cc1ccc(CN2CCCC(CNC(=O)c3ccco3)C2)cc1 (stereo not drawn) | -10.9% |
| COc1ccccc1N1CCN(c2cc(C)nc3nc(C)nn23)CC1 | -57.6% |
| Cc1ccc(SCc2nc3ncccn3c2Br)cc1 | -68% |
| O=C(Nc1ccc(-c2csnn2)cc1)C(Cl)(Cl)Cl | 17.5% |
| COc1ccc(-c2cnc(N)n2CC2CCCO2)cc1 (stereo not drawn) | -5.53% |
| C[C@@H]1CC=C[C@H]2[C@H]1C(=O)N(Cc1ccccc1)[C@H]2c1ccoc1 | 3.54% |
| CCOCCCNCc1cn(-c2ccc(F)cc2F)nc1-c1ccccc1C | -48% |
| CCc1c(C)nc2ncnn2c1N1CCCC(C(=O)NCCc2ccccc2)C1 (stereo not drawn) | -15.2% |
| O=C(COC(=O)/C=C/c1ccc(Cl)cc1Cl)Nc1ccc2c(c1)OCCO2 | 18.5% |
| COC(=O)c1cc(S(=O)(=O)N2CCN(c3ccc([N+](=O)[O-])cc3)CC2)c[nH]1 | -53.9% |
| Cc1ccc(C)c(N(CC(=O)NN=C2CCCCCCC2)S(C)(=O)=O)c1 | -5.63% |
| O=c1c2ccccc2nc(-c2ccco2)n1CCCn1ccnc1 | -53.9% |
| Cc1cccc(N2CCN(C(=O)CSCc3c(C)noc3C)CC2)c1C | -14.9% |
| Nc1ccc(S(=O)(=O)Nc2nc(-c3ccccc3)cc(-c3ccccc3)n2)cc1 | 21.6% |
| COc1cc(NC(=O)Cc2ccccc2)ccc1NC(=O)c1ccco1 | 18.5% |
| CCn1ccnc1CN1CCCC(C(=O)c2cccc(C(F)(F)F)c2)C1 (stereo not drawn) | -31.1% |
| COCC1CCN(Cc2nc(COc3ccccc3)no2)C1 (stereo not drawn) | 12.3% |
| CCOC(=O)c1nc(C)n(-c2cc(Cl)cc(Cl)c2)n1 | -17.5% |
| CSc1ccccc1NC(=O)COc1ccc(Cl)cc1 | -17.5% |

| Structure (SMILES) | hERG current change (%, negative = inhibition) at 10uM |
| --- | --- |
| CC(=O)N/C(=C/c1ccc(Cl)cc1)C(=O)NCCc1c[nH]c2ccccc12 | -20.8% |
| COc1ccccc1/C=C(\C#N)C(=O)c1cccn1C | 5.95% |
| O=C(OCCCN=C1NS(=O)(=O)c2ccccc21)C1CC(=O)N(c2ccc(Cl)cc2)C1 (stereo not drawn) | -58.7% |
| O=C(NCCCn1ccnc1)C(=O)NCC(c1ccco1)N1CCN(c2ccccc2)CC1 (stereo not drawn) | 1.01% |
| CN(C)S(=O)(=O)c1cccc(C(=O)NCC(=O)NC2CCN(Cc3ccccc3)CC2)c1 | 3.32% |
| C=CCN1C(=O)CSc2ccc(C(=O)NCc3ccc(F)cc3)cc21 | -21.3% |
| CCOc1ccccc1NC(=S)NCCc1ccccc1 | 4.14% |
| Oc1ccc(/C=N/NC(=S)Nc2cccnc2)c(O)c1 | 17.5% |
| COc1ccc(OC)c(-c2csc(NC(=O)CN3C(=O)C4CCCCC4C3=O)n2)c1 (stereo not drawn) | -0.554% |
| COc1ccc(NC(=O)CN(C)C(=O)Cc2c(C)nc3ccccc3c2C)cc1 | -46.1% |
| COC(=O)C1CSc2[nH]c(=O)sc2C1c1ccc(OC)c(OC)c1 (stereo not drawn) | 0.0419% |
| OCCOCCn1c(C2CCCN2c2nc(-c3ccc(F)cc3)cs2)nc2cc(C(F)(F)F)ccc21 (stereo not drawn) | -75.1% |
| O=C(NCc1ccco1)C1CC(c2ccc(Cl)cc2)=NO1 (stereo not drawn) | 1.47% |
| Cc1cc2nc(CO)[nH]c2cc1C | 14.9% |
| Nc1c(C(=O)NCCN2CCOCC2)c2nc3ccccc3nc2n1Cc1ccccc1 | 1.38% |
| CCn1c(COc2ccc(=O)n(-c3ccccc3)n2)nnc1SC | 2.39% |
| COc1ccc(-c2nnc(SCC(=O)N(Cc3ccccc3)C(C)(C)C)o2)cc1OC | -22.9% |
| CCOc1ccc(OCC(=O)Nc2ccc(OC)cc2[N+](=O)[O-])cc1 | 3.3% |
| C=C(C)C(=O)Nc1cccc(C2=NOC3(C2)C[C@@H](C(N)=O)N(C(=O)c2cc([N+](=O)[O-])cc([N+](=O)[O-])c2C)C3)c1 (stereo partly drawn) | 1.96% |
| CCC1CCCCN1CCCNC(=O)CS(=O)Cc1nc(-c2ccc(OC)c(OC)c2)oc1C (stereo not drawn) | 5.21% |
| Cc1onc(-c2ccccc2)c1NC(=O)N(CCC#N)Cc1ccccc1 | 3.65% |
| COc1ccc(C(=O)NCCc2c[nH]c3ccccc23)cc1S(=O)(=O)N1CCCCC1C (stereo not drawn) | -12% |
| COc1ccc(CNC(=O)c2ccc(CS(=O)Cc3cccc(Cl)c3)o2)cc1 (stereo not drawn) | -37.5% |
| CSc1ccc(S(=O)(=O)NCC(=O)OCC(=O)NCCc2ccccc2)cc1[N+](=O)[O-] | 9.18% |
| CCOC(=O)c1c(CSc2ccsc2)n(C)c2cc(Br)c(O)c(CN(C)C)c12.Cl | -84.2% |
| CCN1CCN(CCCN(Cc2ccco2)C(=S)Nc2cc(Cl)ccc2C)CC1 | -61.9% |
| CC(=O)N1CCN(c2ccccc2NC(=O)c2cc(Br)ccc2Cl)CC1 | -66.6% |
